In the first test the target is BST2. Nature of the test: pooled miR-30 sensor sort-seq; sequence = guide strand. The settings on record: shRNA.
With TTGTCCGCGATTCTCACGCTTA, the sensor-assay potency score (higher = more potent) was -0.717.
On the same count and under the same terms, the figure for TCAAGCTCCTCCACTTTCTTTT is -0.76.
The sequence TGAAGCTTATGGTTTAATGTAG gave a sensor-assay potency score (higher = more potent) of -0.303.
In turn, TACAGCGCTTATCCCCGTCTTC had a sensor-assay potency score (higher = more potent) of -1.34.
Sequence TTCTCAGTCGCTCCACCTCTGC displayed a sensor-assay potency score (higher = more potent) of -1.51.
On the same count and under the same terms, the figure for TTGATGGTGAAGATAATCAAGG is -1.58; for TCTCACGCTTAAGACCTGGTTT it is -0.474.
Sequence TTTGTCCTTGGGCCTTCTCTGC registered a sensor-assay potency score (higher = more potent) of -1.64.
In turn, TTCTCTTCTCAGTCGCTCCACC yielded a sensor-assay potency score (higher = more potent) of -0.48.

The target in a further test is BTAF1. The test is described as above. The settings on record: shRNA.
In turn, TTACTCAACAGTTCCATCCAAA showed a sensor-assay potency score (higher = more potent) of -0.305.
TAAAGTATTAATTACATCCTGA: the sensor-assay potency score (higher = more potent) was -0.104.
TTTTGATCTTGCATATTCCTGG showed a sensor-assay potency score (higher = more potent) of -0.211.
Still for that read-out and setting: the result for TTGATCTTGCATATTCCTGGGC reads 0.499.
As to TAAGAGTACAATAATAGTCTTG, the sensor-assay potency score (higher = more potent) is -0.191.
As for TAATACTATTTGTTGAAGCTGT, the sensor-assay potency score (higher = more potent) amounted to 0.361.
Still for that read-out and setting: the figure for TAACCAGTTCACACCATCCTGC is -0.839; for TAGCTTCAACAGCTTGTCCTGC it is -0.281; for TAGAGTGTAATTATACCTCTGT it is 0.377.
TAGAACTTTCGGAAGTAGGTTC showed a sensor-assay potency score (higher = more potent) of -0.237.
On to TACAGCAACAAAGTGCTCCTAA, for which the sensor-assay potency score (higher = more potent) came to 0.633.
For TTTACTGCTTTTGACAACTTTG, the sensor-assay potency score (higher = more potent) was -1.03.

The target in the next test is BVES. Described as above. As to conditions: shRNA.
TTCTGCTCCTTCTTCTATCGGT had a sensor-assay potency score (higher = more potent) of 0.109.
On to TTATCATCTGCAATAATGGTGA, for which the sensor-assay potency score (higher = more potent) was -0.542.
Sequence TCTTCTATCGGTTTCATCTTGG gave a sensor-assay potency score (higher = more potent) of 0.0355.
The same measure, in the same setting: the result for TTCTTCTATCGGTTTCATCTTG reads -0.512.
TTAGTCTTCTGAACAAATCTGG registered a sensor-assay potency score (higher = more potent) of 0.0292.
In turn, TTTTTCACCTTTGTGCATCTGA returned a sensor-assay potency score (higher = more potent) of 0.533.
For TTTCATACAAGAAAGGTTCTGA, the sensor-assay potency score (higher = more potent) was 0.905.
The same measure, in the same setting: the result for TTATATCCAAGGCACATCGGTA reads -1.03.
Sequence TTGTGCATCTGAGTTGATCTAA came in with a sensor-assay potency score (higher = more potent) of 0.0688.
TTCCTTTTCAATCTTTACCGGT yielded a sensor-assay potency score (higher = more potent) of -0.474.
In the case of TAGTCTTCTGAACAAATCTGGA, the sensor-assay potency score (higher = more potent) is -1.1.
In the case of ATTTGCTACATGAAAAACCAGA, the sensor-assay potency score (higher = more potent) was -1.03.

Another test concerns the target BZW1. The description is as above. The settings on record: shRNA.
Sequence TTCTTCTTCAGCATTTTTGAGC gave a sensor-assay potency score (higher = more potent) of -0.679.
The same measure, in the same setting: the result for TTCAAGAACAGCAGCAGCTTTT reads -0.773.
For TTGTGAAGTGTTCAACACTTTG, the sensor-assay potency score (higher = more potent) was -1.21.
Same read-out and setting: the result for TTTTCTAGTTTTAAAACGCTGG reads -0.34; that for TTACTTCATCTTCAAAACCTTT, -1.14; that for AATAATACAGTCTTGAAACTGA, 0.296.
Further: reference of the scale not given here.
